Counter-ions that a name gives are not always drawn. In all, about 2,000 compounds were measured (“fractional viability relative to vehicle”: median about 0.92, lowest 2% from about 0.11 on). The sample as a whole holds a higher share of the lowest values than the screen did.
System: TYKNU
Assay: fractional viability relative to vehicle; TYKNU is a high-grade serous ovarian cancer line; higher = less growth inhibition
Details: 72 h, genotype: OPA1 knockout (sgOPA1 #2)
Procedure, shortened: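 Drug treatment lasted 72 h, with cells grown at 37 °C in 5% CO2 in RPMI 1640 supplemented with 10% FBS. Beforehand, TYKNU control cells or their lentiCRISPRv2 knockout derivatives had been seeded at 500 cells per well into drug-stamped 384-well plates carrying a ~2100-compound library at 2 or 10 μM, in duplicate. Viability came from Cell Titer Glo luminescence, with averaged duplicate treatment wells normalised to duplicate control wells in the same plate position.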

SMILES | fractional viability (2uM) | fractional viability (10uM)
O=C(NNc1ccccc1)c1ccncc1 | 0.769 | 0.792
NNC(=O)c1ccncc1 [Isoniazid] | 1.01 | 1.08
C[C@@]1(c2cc(-c3cncnc3)c(F)cc2F)CCSC(N)=N1 | 1.12 | 0.948
CN1CCC(Nc2nc(Nc3ccc(Oc4ccccc4)cc3)c3c(=O)[nH]cc(Br)c3n2)CC1 | 0.289 | 0.0528
CC[C@H](CO)Nc1nc(NCc2ccccc2)c2ncn(C(C)C)c2n1 [Roscovitine (Seliciclib,CYC202)] | 1.14 | 0.913
Clc1cccc(CN=C2Nc3ccccc3NC23CCNCC3)c1 [Liproxstatin-1] | 0.816 | 0.729
O=C(c1ccc(C(=O)N2CCC(N3CCCC3)CC2)c(Nc2ccccc2)c1)N1CCC(N2CCCC2)CC1 | 0.924 | 0.857
Nc1nc(=S)c2ncn([C@H]3C[C@H](O)[C@@H](CO)O3)c2[nH]1 | 1.03 | 0.763
COc1ccc([C@@H]2CC(=O)c3c(O)cc(O[C@@H]4O[C@H](CO)[C@@H](O)[C@H](O)[C@H]4O[C@@H]4O[C@@H](C)[C@H](O)[C@@H](O)[C@H]4O)cc3O2)cc1O [Neohesperidin] | 1.11 | 0.888
COc1ccc(CCC(=O)Nc2nc3ccc(Cl)cc3s2)cc1OC | 0.989 | 1.04
C#CC[C@H](c1nc2cc(Cl)ccc2c(=O)n1Nc1ccccc1)N(CCCN)C(=O)c1cccc(Cl)c1F | 0.562 | 0.0443
CC[C@H]1OC(=O)[C@H](C)[C@@H](O[C@H]2C[C@@](C)(OC)[C@@H](O)[C@H](C)O2)[C@H](C)[C@@H](O[C@@H]2O[C@H](C)C[C@H](N(C)C)[C@H]2O)[C@](C)(O)C[C@@H](C)C(=O)[C@H](C)[C@H]2OC(=O)O[C@@]21C [Erythromycin Cyclocarbonate] | 0.834 | 0.883
c1cc(-c2cnn3cc(-c4ccc(N5CCNCC5)cc4)cnc23)c2cccnc2c1 | 0.104 | 0.0761
COc1ccc(C[C@H](NC(=O)[C@H](C)NC(=O)CN2CCOCC2)C(=O)N[C@@H](Cc2ccccc2)C(=O)[C@@]2(C)CO2)cc1 | 0.149 | 0.144
Cc1ccc(-n2sc(=O)n(Cc3ccc(F)cc3)c2=O)cc1 | 0.801 | 0.457
CCn1c(-c2nonc2N)nc2c(C#CC(C)(C)O)ncc(OC[C@H]3CCCNC3)c21 | 1.01 | 0.698
Cc1cc(C)c(CNC(=O)c2cc(-c3ccc(N4CCN(C)CC4)nc3)cc3c2c(C)cn3C(C)C)c(=O)[nH]1 | 0.878 | 0.945
CC(=O)c1cc([N+](=O)[O-])c(Sc2cccc(Cl)c2Cl)s1 | 0.895 | 0.2
Cn1c(=O)c(F)c(Nc2ccc(I)cc2F)c2c(=O)n(C[C@@H](O)CO)cnc21 | 0.516 | 0.403
C=CCc1ccc(O)c(-c2ccc(O)c(CC=C)c2)c1 [Honokiol] | 0.957 | 1.01
C=CC[N+]1([C@H]2C[C@H]3[C@@H]4CC[C@H]5C[C@H](O)[C@@H](N6CCOCC6)C[C@]5(C)[C@H]4CC[C@]3(C)[C@H]2OC(C)=O)CCCC1 [Rocuronium Bromide] | 1.16 | 1.11
CCCS(=O)(=O)Nc1ccc(F)c(C(=O)c2c[nH]c3ncc(-c4ccc(Cl)cc4)cc23)c1F [Vemurafenib (PLX4032, RG7204)] | 1.13 | 1
Cc1cc(Nc2ncc(Cl)c(Nc3ccccc3S(=O)(=O)C(C)C)n2)c(OC(C)C)cc1C1CCNCC1 | 0.376 | 0.0286
Cc1ccc(C(=O)N(CCCN)[C@@H](c2nc3cc(Cl)ccc3c(=O)n2Cc2ccccc2)C(C)C)cc1 | 0.71 | 0.309

SMILES | fractional viability (2uM) | fractional viability (10uM)
Cn1ncnc1[C@H]1c2n[nH]c(=O)c3cc(F)cc(c23)N[C@@H]1c1ccc(F)cc1 | 0.905 | 0.986
CC(C)n1cnc2c(NCCc3ccc(O)cc3)nc(-c3csc4ccccc34)nc21 [StemRegenin 1 (SR1)] | 1.1 | 0.769
CN(C)Cc1cccc(N=C(c2ccccc2)c2c(O)[nH]c3cc(C(=O)N(C)C)ccc23)c1 | 1.13 | 0.78
Cc1cc(C)nc(NS(=O)(=O)c2ccc(NC(=S)NC(=O)COc3ccc(Br)cc3Cl)cc2)n1 | 0.956 | 0.803
CC(=O)c1cc([N+](=O)[O-])c(Sc2ccc(F)cc2F)s1 | 0.985 | 0.596
Cc1cc(C)cc(C(=O)NOCCCCCC(=O)NO)c1 | 0.355 | 0.188
CC[C@@]1(O)C(=O)OCc2c1cc1n(c2=O)Cc2cc3cc(O)ccc3nc2-1 [(S)-10-Hydroxycamptothecin] | 0.179 | 0.157
Cn1cc(CNCC2CCN(c3ncc(C(=O)NO)cn3)CC2)c2ccccc21 | 0.224 | 0.19
CC(C)C[C@@H](C=O)NC(=O)[C@H](CC(C)C)NC(=O)[C@H](CC(C)C)NC(=O)OCc1ccccc1 | 0.236 | 0.144
CC(=O)O/N=C1\C(=O)N(Cc2cc(Cl)ccc2Cl)c2ccc(Cl)cc21 | 1.06 | 0.985
NC(=O)c1noc([C@H](CCCC2CCCCC2)CC(=O)NO)n1 | 1.1 | 0.853
CC(C)C[C@@H]1NC(=O)[C@@H](C(C)C)NC(=O)[C@@H]2CCCN2C(=O)[C@@H](CC(=O)O)NC(=O)[C@@H](Cc2c[nH]c3ccccc23)NC1=O | 0.722 | 0.866
O=C(NC1CCN(CCCCC2(C(=O)NCC(F)(F)F)c3ccccc3-c3ccccc32)CC1)c1ccccc1-c1ccc(C(F)(F)F)cc1 [Lomitapide Mesylate] | 0.887 | 0.0779
CN(NC(=O)CC(=O)NN(C)C(=S)c1ccccc1)C(=S)c1ccccc1 [Elesclomol (STA-4783)] | 0.0864 | 0.107
CC1(C)CC[C@]2(NC(=O)C(C)(F)F)CC[C@]3(C)[C@H](C(=O)C=C4[C@@]5(C)C=C(C#N)C(=O)C(C)(C)[C@@H]5CC[C@]43C)[C@@H]2C1 [Omaveloxolone (RTA-408)] | 0.166 | 0.0407
CNC(=O)[C@@H](NC(=O)[C@H](CC(C)C)[C@H](O)C(=O)NO)C(C)(C)C [Marimastat(BB-2516)] | 0.952 | 0.73
Cc1cc(C(O)=C2C(=O)C(=O)N(CCCN3CCOCC3)C2c2ccncc2)ccc1OCc1ccccc1 (stereo not given) | 0.973 | 0.814
O=C1[C@H](Cc2ccc(O)cc2)N2C(=O)CCN(C(=O)NCc3ccccc3)[C@H]2CN1Cc1cccc2ccccc12 | 0.962 | 0.449
C=CC(=O)Nc1cccc(Oc2nc(Nc3ccc(N4CCN(C)CC4)cc3OC)ncc2Cl)c1 | 0.964 | 0.766
COc1cc(/C=C/C(=O)N2CCC=CC2=O)cc(OC)c1OC [Piperlongumine] | 0.31 | 0.085
CN1CCN(C(=O)c2cc3cc(Cl)ccc3[nH]2)CC1 | 1.08 | 1.08
COC(=O)c1ccc2c(c1)NC(=O)/C2=C(\Nc1ccc(N(C)C(=O)CN2CCN(C)CC2)cc1)c1ccccc1 [Nintedanib (BIBF 1120)] | 1.32 | 0.372
CCN(CC)CCN(Cc1ccc(-c2ccc(C(F)(F)F)cc2)cc1)C(=O)Cn1c(SCc2ccc(F)cc2)nc(=O)c2c1CCC2 | 0.76 | 0.0367
CN(CCOc1ccc(NS(C)(=O)=O)cc1)CCc1ccc(NS(C)(=O)=O)cc1 [Dofetilide] | 1.08 | 0.78

SMILES | fractional viability (2uM) | fractional viability (10uM)
CS(=O)(=O)CCNCc1ccc(-c2ccc3ncnc(Nc4ccc(OCc5cccc(F)c5)c(Cl)c4)c3c2)o1 | 1.05 | 0.369
CC(CNC(=O)c1cccnc1)NC(=O)c1cccnc1 (stereo not given) [Nicaraven] | 0.886 | 0.93
CC1(C)C=C(CN2C/C(=C\c3ccc(F)cc3)C(=O)/C(=C/c3ccc(F)cc3)C2)C(C)(C)N1O | 0.837 | 0.79
Cc1ccccc1CN1C2=NCCN2C(=O)C2=C1CCN(Cc1ccccc1)C2 [TIC10 Analogue] | 0.878 | 0.768
CNc1nc(Nc2cn(C(C)(C)C#N)nc2C)ncc1C(F)(F)F | 0.801 | 0.885
Cc1ccc(Nc2nccc(N(C)c3ccc4c(C)n(C)nc4c3)n2)cc1S(N)(=O)=O [Pazopanib] | 1.14 | 0.605
CCOc1cn(-c2ccc(F)cc2C)nc1C(=O)Nc1ccc(Oc2ccnc3cc(OC)c(OC)cc23)c(F)c1 | 0.919 | 0.773
Cc1nc(-c2cccnc2)sc1C(=O)Nc1ccccc1-c1cn2c(CN3CCOCC3)csc2n1 | 0.748 | 0.855
COc1ccc(C2=N[C@H](c3ccc(Cl)cc3)[C@H](c3ccc(Cl)cc3)N2C(=O)N2CCNC(=O)C2)c(OC(C)C)c1 [Nutlin-3b] | 0.806 | 0.737
CCCCCCCCc1ccc(CCC(N)(CO)CO)cc1 [Fingolimod (FTY720) HCl] | 1.08 | 0.0752
COCC(=O)NC/C=C/c1ccc2ncnc(Nc3ccc(Oc4ccc(C)nc4)c(C)c3)c2c1 | 1.29 | 1.17
COc1ccc(CCc2nc3cc(-c4c(C)noc4C)ccc3n2C[C@H](C)N2CCOCC2)cc1Cl | 0.813 | 0.639
Cc1cccc(-c2[nH]c(C(C)(C)C)nc2-c2ccc3nccnc3c2)n1 | 1.28 | 1.26
CN(C)c1ccc(C(=C2C=CC(=[N+](C)C)C=C2)c2ccc(N(C)C)cc2)cc1 [Crystal Violet] | 0.323 | 0.0953
CC(C)(C)C(=O)Nc1ccc2c(c1)C(=O)C(=O)c1ccccc1-2 | 0.181 | 0.0604
CC(O)c1cc(C(=O)N[C@@H](C)Cn2ccc(-c3ccc(C#N)c(Cl)c3)n2)n[nH]1 (stereo not given in full) | 0.945 | 1.06
O=C(c1ccc(OCCCc2c[nH]cn2)cc1)C1CC1 [Ciproxifan] | 1.1 | 0.986
O=[N+]([O-])c1ccc(Nc2nc(N3CCOCC3)nc(N3CCOCC3)n2)cc1 | 0.893 | 0.934
Cc1nn(-c2ccccc2)c(C)c1C=NN1CCN(Cc2ccccc2)CC1 | 0.946 | 0.905
Cc1c[nH]c(/C=C2\C(=O)Nc3ccccc32)c1CCC(=O)O | 0.793 | 0.846
Cc1nc2c(O)cccc2c(=O)[nH]1 | 0.925 | 0.903
Clc1ccc(NN=C(c2ccccc2)c2ccccn2)nc1 | 0.229 | 0.0582

— the supplement of paper PMC5919970
